Over roughly 33,000 sequences, “E-score (-0.5 to 0.5)” has its median near -0.012; the highest 2% begin near 0.27. The full list was thinned out, with the highest values kept by preference.
Molecular target: T1, Vhr1 (UniProt P40522)
T1 sequence: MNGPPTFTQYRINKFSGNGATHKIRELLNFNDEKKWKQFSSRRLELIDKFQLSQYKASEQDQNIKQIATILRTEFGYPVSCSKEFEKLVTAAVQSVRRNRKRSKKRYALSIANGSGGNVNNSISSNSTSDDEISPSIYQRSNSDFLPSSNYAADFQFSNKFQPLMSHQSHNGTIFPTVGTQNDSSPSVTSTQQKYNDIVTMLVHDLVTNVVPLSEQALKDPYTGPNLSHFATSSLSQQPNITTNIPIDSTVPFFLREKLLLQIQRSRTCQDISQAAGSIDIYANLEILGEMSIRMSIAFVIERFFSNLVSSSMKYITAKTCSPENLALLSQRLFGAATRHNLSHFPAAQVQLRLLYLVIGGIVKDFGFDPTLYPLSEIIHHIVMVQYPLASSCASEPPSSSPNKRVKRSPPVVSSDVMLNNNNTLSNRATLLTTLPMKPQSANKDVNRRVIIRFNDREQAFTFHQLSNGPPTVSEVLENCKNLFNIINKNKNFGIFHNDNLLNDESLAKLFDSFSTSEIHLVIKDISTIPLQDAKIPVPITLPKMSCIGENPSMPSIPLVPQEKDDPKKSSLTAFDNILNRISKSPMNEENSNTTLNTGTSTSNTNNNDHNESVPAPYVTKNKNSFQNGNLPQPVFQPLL
Experiment: PBM E-score (8-mer binding enrichment) (E-score (-0.5 to 0.5)); higher = stronger / more preferred TF binding
Settings: protein concentration: 200 nM; construct: GST-full length
In short: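 Yeast transcription factors, full-length or as DNA-binding domains, were expressed with a GST tag using PURExpress in vitro transcription/translation. At about 100-200 nM they were applied to universal all-10-mer Agilent arrays, double-stranded by primer extension on fresh or once-stripped slides. Fluorescent anti-GST detected bound protein, and masliner normalised the scans. E-scores for ungapped eight-base words, pooled with reverse complements, came from the Universal PBM Analysis Suite.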

Row | Sequence | PBM E-score
1 | ATGGAGTC | 0.433
2 | AAACGACA | 0.138
3 | ACTCATTC | 0.367
4 | ATTCGGCG | -0.00502
5 | ACAGCCTA | 0.0389
6 | ATCATATG | 0.174
7 | GGAATCAC | 0.388
8 | CCACTCAC | 0.177
9 | AATCACCC | 0.38
10 | ATGACTAG | 0.369
11 | ACATGAGG | -0.0901
12 | ACGACTAC | 0.209
13 | GTCACAGA | 0.157
14 | ATGGTTCC | 0.318
15 | GATCATGA | 0.197
16 | ATGCTTGA | 0.0306
17 | GAAAGTCC | -0.317
18 | CTTAAGCC | -0.234
19 | AGGTCATG | 0.136
20 | GCGGTAGC | 0.0852
21 | CACGACTC | 0.378
22 | ATGTGTTA | 0.195
23 | CGAATCAA | 0.127
24 | CGGACTTA | -0.189
25 | CTCACACC | 0.0809

Row | Sequence | PBM E-score
26 | TGATAGCA | 0.194
27 | CAAAGCCG | -0.295
28 | AAAAGAGG | -0.134
29 | ATGATGAC | 0.303
30 | CGTATGAC | 0.142
31 | ATAGTCCC | 0.0218
32 | CTGACCCC | -0.0745
33 | AGCCATGC | 0.128
34 | ACTCGACG | 0.269
35 | ACAATATA | 0.221
36 | CCTGTGGA | -0.166
37 | AAGATCAG | 0.0101
38 | ACCCTACC | 0.00399
39 | CGGACTAA | 0.102
40 | ACTCCCTC | 0.0377
41 | CACTCGAG | -0.029
42 | ACACTATG | 0.292
43 | GCAGTCAC | 0.353
44 | GCTGATGA | 0.185
45 | CGCGGCTC | 0.278
46 | AGATCGAC | -0.0907
47 | CGATACGA | -0.0911
48 | CCCATGAA | 0.0105
49 | CGAGTCAC | 0.467
50 | CTTACTCC | 0.0868

Row | Sequence | PBM E-score
51 | ATCTTGGA | 0.0371
52 | ACGACTGG | 0.0415
53 | CCCCATGC | -0.0398
54 | ACGGAGTC | 0.408
55 | ATAGCAAG | 0.161
56 | AGAATCAT | 0.323
57 | TAGAGTAA | -0.082
58 | ACAATCAT | 0.231
59 | GACACAGC | 0.129
60 | CGGAGGAC | 0.00537
61 | AGTGCGCA | 0.112
62 | CATACTCC | 0.125
63 | AGGCTGAG | -0.0574
64 | CTCACGCA | 0.29
65 | CGCTTGTC | -0.0745
66 | CACTTGAA | -0.042
67 | TTTATAAA | -0.0811
68 | GAGGAAGC | -0.151
69 | ACGAAGCA | 0.00046
70 | AACCCGCC | 0.136
71 | AAATCAGC | 0.121
72 | GACATGAC | 0.202
73 | GCAGCCGA | 0.0559
74 | ACTTATAT | 0.199
75 | AGTCCACT | -0.158

Row | Sequence | PBM E-score
76 | ATTCACCG | 0.159
77 | AGAGTCCG | -0.0962
78 | AGTCACTG | 0.384
79 | ACACAGCT | 0.127
80 | ACCGTTGC | -0.0641
81 | ACGAACCA | 0.273
82 | ATCTCAAA | -0.0488
83 | CAATCAGG | 0.0706
84 | ACCGCGCT | 0.0474
85 | ACGACTGA | 0.123
86 | CCACTCCA | 0.0742
87 | GCTACTCA | 0.271
88 | CTCATAAC | 0.00985
89 | GAGACTCA | 0.36
90 | GCTATATA | 0.0669
91 | CGCGGGGA | 0.292
92 | CCCGAGTC | 0.387
93 | TCGACTAA | 0.207
94 | CGGCACGC | -0.0534
95 | GATGACAA | -0.00976
96 | GAGTCGGC | 0.411
97 | CGGATCCA | 0.298
98 | GAGGTTGC | -0.0739
99 | ATTTTAGC | -0.141
100 | CCCATGAC | 0.332

Row | Sequence | PBM E-score
101 | GTGTGTGA | 0.298
102 | TGCCACAA | 0.0692
103 | ATTAGCAA | 0.124
104 | CCTCGGCA | -0.129
105 | CCTCACAC | -0.0104
106 | TGGTTCAA | 0.289
107 | AGTCGAGA | 0.0118
108 | ACATGAGC | 0.0844
109 | AAGCTGGC | -0.163
110 | GGCCCAGA | -0.26
111 | CGAGTCAA | 0.278
112 | GGGACTGA | -0.174
113 | CGTCATAA | 0.016
114 | CCAAATCG | -0.166
115 | CATAATCC | 0.105
116 | CTTCTTAC | -0.221
117 | AAATAATT | 0.0111
118 | TAGCACAA | -0.0198
119 | CGTCCCAC | 0.0371
120 | CTGGCTGA | 0.143
121 | GTCTGTAA | -0.0248
122 | CTGGCTCA | 0.28
123 | GTGATTTA | 0.321
124 | CATCATGG | 0.152
125 | CTGAATCC | 0.224

Row | Sequence | PBM E-score
126 | CGACCCAA | 0.14
127 | GAGACTAA | -0.00777
128 | CATAGTCG | 0.238
129 | AATGATTA | 0.304
130 | AGATTGGA | -0.0483
131 | CGCCACGA | -0.0781
132 | TACGAGCA | -0.0868
133 | CCAGTCAC | 0.296
134 | AGATGGGC | -0.0228
135 | AAGCACTA | -0.0763
136 | ACTCACAA | 0.286
137 | AATCATGC | 0.304
138 | CCCATTCG | 0.00579
139 | CGATGAAA | -0.0595
140 | CGGTTCAA | 0.0706
141 | GACACATA | 0.197
142 | ACAGGGTC | 0.133
143 | CCAATGGG | -0.103
144 | CATCCATC | 0.0866
145 | CGTCTCGC | -0.0775
146 | CGTAGTAA | -0.095
147 | GCTAGTTA | 0.00532
148 | GGTCACAA | 0.0224
149 | GAGTACCA | 0.172
150 | AGACTCCG | 0.225

Row | Sequence | PBM E-score
151 | ATCATTAC | 0.274
152 | ACAGCTGG | -0.119
153 | AGTGGTGC | -0.0378
154 | GCTGAGTA | 0.0378
155 | CCACTCAA | 0.133
156 | ACCACAAC | 0.258
157 | CGTACTCC | -0.0124
158 | AAATCATC | 0.245
159 | ACCCCAAG | -0.0964
160 | GGTGACTA | 0.44
161 | ATGGTTCG | 0.224
162 | CGTAGTCC | -0.0429
163 | ACAGCGAT | -0.04
164 | TAGACTCA | 0.221
165 | GAAGATAC | 0.00993
166 | GAGTAACC | 0.106
167 | GCCTGCGA | -0.00738
168 | CCGACTTC | -0.223
169 | CGATATGA | 0.125
170 | ATTTACAA | -0.101
171 | GCGAGTAA | 0.2
172 | CGACTGTC | 0.102

— the supplement of paper PMC3334620
